# Laboratory results reported in the supplement of paper PMC6897291.
# Several values for one entry are separate records, joined by “and”; a condition that tells them apart may be missing. Identical values can stand only once. Counter-ions that a name gives are not always drawn.
# Tests used:
# [1] = test system: U-2932; test: growth inhibition by drug alone (1 - RLU/untreated control) (fraction); higher = stronger inhibition; conditions: 177Lu-lilotomab satetraxetan 0 ug/ml
# Method in brief: (§1)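 RIVA or U-2932 cells were left untreated or pretreated for 18 h with a radiolabelled anti-CD37 antibody conjugate (~600 MBq/mg) at 0.5 µg/ml for RIVA or 1 µg/ml for U-2932. The cells were then washed and seeded at 3,000 cells/well on plates pre-printed with the Selleck Cambridge Cancer Compound library, dosed at 10/100 nM for RIVA and 10/1,000 nM for U-2932. From day 3, RealTime-Glo luminescence was read daily after 1 h at 37°C. Growth inhibition was taken as one minus RLU over the mean of the untreated no-drug wells, of which there were 48 per plate.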
# [2] = test system: RIVA; test: as above; conditions: 177Lu-lilotomab satetraxetan 0 ug/ml
# Method in brief: as §1
# [3] = test system: U-2932; test: growth inhibition by drug plus 177Lu-lilotomab satetraxetan (1 - RLU/untreated control) (fraction); higher = stronger inhibition; conditions: 177Lu-lilotomab satetraxetan 1 ug/ml
# Method in brief: as §1
# [4] = test system: RIVA; test: as above; conditions: 177Lu-lilotomab satetraxetan 0.5 ug/ml
# Method in brief: as §1
SMILES,"growth inhibition by drug alone ([1]; 10 nM, time (day): 3)","growth inhibition by drug alone ([1]; 10 nM, time (day): 4)","growth inhibition by drug alone ([1]; 10 nM, time (day): 5)","growth inhibition by drug alone ([1]; 10 nM, time (day): 6)","growth inhibition by drug alone ([1]; 1000 nM, time (day): 3)","growth inhibition by drug alone ([1]; 1000 nM, time (day): 4)","growth inhibition by drug alone ([1]; 1000 nM, time (day): 5)","growth inhibition by drug alone ([1]; 1000 nM, time (day): 6)","growth inhibition by drug alone ([2]; 10 nM, time (day): 3)","growth inhibition by drug alone ([2]; 10 nM, time (day): 4)","growth inhibition by drug alone ([2]; 10 nM, time (day): 5)","growth inhibition by drug alone ([2]; 10 nM, time (day): 6)","growth inhibition by drug alone ([2]; 100 nM, time (day): 3)","growth inhibition by drug alone ([2]; 100 nM, time (day): 4)","growth inhibition by drug alone ([2]; 100 nM, time (day): 5)","growth inhibition by drug alone ([2]; 100 nM, time (day): 6)","growth inhibition by drug plus 177Lu-lilotomab satetraxetan ([3]; 10 nM, time (day): 3)","growth inhibition by drug plus 177Lu-lilotomab satetraxetan ([3]; 10 nM, time (day): 4)","growth inhibition by drug plus 177Lu-lilotomab satetraxetan ([3]; 10 nM, time (day): 5)","growth inhibition by drug plus 177Lu-lilotomab satetraxetan ([3]; 10 nM, time (day): 6)","growth inhibition by drug plus 177Lu-lilotomab satetraxetan ([3]; 1000 nM, time (day): 3)","growth inhibition by drug plus 177Lu-lilotomab satetraxetan ([3]; 1000 nM, time (day): 4)","growth inhibition by drug plus 177Lu-lilotomab satetraxetan ([3]; 1000 nM, time (day): 5)","growth inhibition by drug plus 177Lu-lilotomab satetraxetan ([3]; 1000 nM, time (day): 6)","growth inhibition by drug plus 177Lu-lilotomab satetraxetan ([4]; 10 nM, time (day): 3)","growth inhibition by drug plus 177Lu-lilotomab satetraxetan ([4]; 10 nM, time (day): 4)","growth inhibition by drug plus 177Lu-lilotomab satetraxetan ([4]; 10 nM, time (day): 5)","growth inhibition by drug plus 177Lu-lilotomab satetraxetan ([4]; 10 nM, time (day): 6)","growth inhibition by drug plus 177Lu-lilotomab satetraxetan ([4]; 100 nM, time (day): 3)","growth inhibition by drug plus 177Lu-lilotomab satetraxetan ([4]; 100 nM, time (day): 4)","growth inhibition by drug plus 177Lu-lilotomab satetraxetan ([4]; 100 nM, time (day): 5)","growth inhibition by drug plus 177Lu-lilotomab satetraxetan ([4]; 100 nM, time (day): 6)"
Cn1cc(C2=C(c3ccc(Cl)cc3Cl)C(=O)NC2=O)c2ccccc21,-0.00858,0.00823,0.113,-0.0764,-0.0209,-0.0468,-0.0762,-0.00785,-0.0583,-0.11,-0.108,-0.172,-0.488,-0.393,-0.389,-0.481,-0.0696,0.00483,0.017,-0.0529,0.0138,0.0592,0.059,0.146,,,,,,,,
Oc1cccc(-c2nc(N3CCOCC3)c3oc4ncccc4c3n2)c1,0.191,0.128,-0.0145,-0.0687,0.836,0.879,0.891,0.894,0.135,0.0735,0.0557,-0.0131,0.762,0.695,0.667,0.585,0.125,0.138,0.171,0.231,0.633,0.625,0.627,0.655,0.54,0.556,0.562,0.572,0.837,0.831,0.827,0.824
NC(=O)c1ccc(-c2nc(-c3ccccn3)c(-c3ccc4c(c3)OCO4)[nH]2)cc1,0.107,0.0821,-0.071,-0.0929,0.0294,0.069,-0.0548,-0.0669,0.151,0.132,0.0924,-0.233,-0.221,-0.199,-0.195,-0.245,0.0841,0.129,0.164,0.198,0.0479,0.102,0.125,0.211,,,,,,,,
NC(=O)Nc1sc(-c2ccc(F)cc2)cc1C(N)=O,0.0734,0.0553,0.0297,-0.262,0.197,0.229,0.176,0.239,-0.0481,-0.0689,-0.274,-0.781,-0.446,-0.283,-0.285,-0.444,0.0182,0.0728,0.0938,0.118,0.334,0.356,0.397,0.502,,,,,,,,
Cc1nnc(C(C)C)n1C1C[C@H]2CC[C@@H](C1)N2CC[C@H](NC(=O)C1CCC(F)(F)CC1)c1ccccc1 (stereo in doubt) [Maraviroc],0.125,0.118,0.0854,-0.0157,0.0827,0.0764,-0.0104,-0.122,0.071,0.0921,0.049,-0.0807,0.1,0.0864,0.0269,-0.0532,0.128,0.146,0.143,0.239,0.0251,0.112,0.105,0.201,,,,,,,,
CC#C[C@]1(O)CC[C@H]2[C@@H]3CCC4=CC(=O)CCC4=C3[C@@H](c3ccc(N(C)C)cc3)C[C@@]21C [Mifepristone (Mifeprex)],,,,,,,,,-0.296,-0.283,-0.273,-0.268,-0.146,-0.253,-0.254,-0.235,-0.019,0.0308,0.0649,0.159,-0.0642,-0.00915,0.0416,0.233,0.413,0.477,0.486,0.497,0.391,0.438,0.445,0.436
COc1c(C)c2c(c(O)c1C/C=C(\C)CCC(=O)OCCN1CCOCC1)C(=O)OC2 [Mycophenolate mofetil (CellCept)],,,,,,,,,0.15,0.0186,-0.0505,-0.245,0.284,0.214,0.154,0.0335,0.0524,0.064,0.0624,0.115,0.826,0.893,0.89,0.878,0.413,0.511,0.534,0.55,0.554,0.581,0.583,0.539
Cc1cc(Nc2cc(N3CCN(C)CC3)nc(/C=C/c3ccccc3)n2)n[nH]1,,,,,,,,,-0.27,-0.286,-0.318,-0.447,-0.354,-0.347,-0.369,-0.539,-0.149,-0.0973,-0.0755,-0.0149,0.048,0.00467,0.0776,0.323,0.336,0.485,0.509,0.521,0.23,0.353,0.36,0.357
C[C@@H](Oc1cc(-c2cnn(C3CCNCC3)c2)cnc1N)c1c(Cl)ccc(F)c1Cl,,,,,,,,,0.00835,0.0307,-0.0637,-0.409,-0.398,-0.211,-0.28,-0.62,0.0291,0.0614,0.116,0.192,0.115,0.223,0.397,0.566,0.466,0.573,0.592,0.61,0.405,0.523,0.532,0.543
CC1(C)CNc2cc(NC(=O)c3cccnc3NCc3ccncc3)ccc21 [Motesanib Diphosphate],0.0212,-0.0392,-0.0873,-0.298,-0.0958,-0.0733,-0.118,-0.248,-0.0638,-0.211,-0.283,-0.584,-0.22,-0.341,-0.349,-0.452,-0.0309,-0.0326,-0.0402,0.00139,-0.132,-0.033,-0.00123,0.0914,,,,,,,,
C[S+]([O-])c1ccc(-c2nc(-c3ccc(F)cc3)c(-c3ccncc3)[nH]2)cc1 (stereo not drawn),0.109,0.0691,0.0651,0.00981,0.494,0.396,0.258,0.202,-0.0319,0.0179,-0.0545,-0.284,-0.128,-0.0437,-0.0833,-0.227,0.103,0.123,0.206,0.225,0.441,0.358,0.325,0.374,,,,,,,,
C/C(=C\C(=O)Nc1ccccc1C(=O)O)c1ccc2ccccc2c1,,0.0133 and 0.0332,,,-0.0224 and -0.014,,-0.0613 and -0.0571,-0.273 and -0.127,,,-0.0819 and -0.194,-0.258 and -0.514,,,,,-0.0301 and -0.033,,0.025 and 0.0323,,-0.0817 and -0.0426,,,0.0333 and 0.0305,0.404 and 0.42,0.545 and 0.538,0.571 and 0.547,0.581 and 0.558,0.399 and 0.427,0.502 and 0.474,0.502 and 0.482,0.484 and 0.467
CN(C)CCOc1ccc(-c2nc(-c3ccncc3)c(-c3ccc4c(c3)CC/C4=N\O)[nH]2)cc1,-0.0248,-0.0722,-0.0892,0.0453,0.104,0.0148,0.0221,0.134,-0.226,-0.183,-0.167,-0.14,-0.788,-0.651,-0.644,-0.615,-0.0652,-0.0236,0.0668,0.196,0.124,0.0207,0.0638,0.259,,,,,,,,
CN1CC[C@H](c2c(O)cc(O)c3c(=O)cc(-c4ccccc4Cl)oc23)[C@H](O)C1 [Flavopiridol hydrochloride],,,,,,,,,-0.111,-0.116,-0.189,-0.255,0.504,0.533,0.499,0.385,-0.0108,0.0505,0.0958,0.189,0.965,0.972,0.978,0.983,0.521,0.567,0.566,0.567,0.615,0.69,0.704,0.72
Nc1[nH]nc2nnc(-c3c(-c4ccccc4)nn4ccccc34)cc12,,,,,,,,,,,,,,,,,0.135,0.17,0.238,0.275,0.0922,0.143,0.19,0.259,0.592,0.635,0.657,0.652,0.357,0.48,0.493,0.495
CC(=O)O[C@]1(C(C)=O)CC[C@H]2[C@@H]3C=C(C)C4=CC(=O)CC[C@]4(C)[C@H]3CC[C@@]21C [Megestrol Acetate],,,,,,,,,-0.0198,-0.0102,-0.107,-0.454,0.0472,0.023,-0.0299,-0.147,0.0333,0.104,0.0868,0.12,0.044,0.137,0.0953,0.163,,,,,,,,
C[C@]1(O)C[C@@H](c2nc(-c3ccc4ccc(-c5ccccc5)nc4c3)c3c(N)nccn32)C1 [Linsitinib (OSI-906)],,,,,,,,,-0.215,-0.216,-0.261,-0.348,-0.356,-0.307,-0.329,-0.365,-0.0826,-0.0138,0.0354,0.14,-0.09,-0.0306,0.0298,0.223,0.4,0.48,0.495,0.5,0.283,0.4,0.417,0.42
CCC[C@H](NC(=O)/C(C#N)=C/c1cccc(Br)n1)c1ccccc1,,,,,,,,,,,,,,,,,0.0639,0.1,0.129,0.098,0.0285,0.0599,0.115,0.183,0.529,0.596,0.601,0.61,0.35,0.448,0.465,0.478
Cc1ccc(C(=O)Nc2ccc(CN3CCN(C)CC3)c(C(F)(F)F)c2)cc1C#Cc1cnc2cccnn12,,,,,,,,,-0.13,-0.226,-0.275,-0.383,0.59,0.607,0.6,0.53,-0.1,-0.0253,0.0155,0.0448,0.74,0.819,0.844,0.883,0.39,0.475,0.499,0.509,0.689,0.752,0.77,0.788
COc1cc(OC2CCN(C)CC2)ccc1Nc1ncc2c(n1)n(C1CCCC1)c(=O)n2C,,,,,,,,,-0.233,-0.291,-0.358,-0.453,-0.524,-0.553,-0.545,-0.66,-0.087,-0.0366,0.0152,0.102,-0.121,-0.0709,-0.0115,0.128,0.539,0.578,0.601,0.587,0.355,0.432,0.453,0.479
